Data published in PubChem BioAssay (NCI).
Compounds without any hit were thinned out: in the full panel of roughly 83,000, 20% have a hit.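 Negative percent growth values reflect cell death: -40 means 40% of the cells present at the start died, and -100 means all died.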 The source made the active and inactive calls. The calls were made as follows: active = growth percent below 10; inactive = the rest.

How the values were obtained:
Assay in all cases: NCI-60 one-dose screen, 48 h (100 = growth as untreated, 0 = no growth, -100 = all killed)
Details in all cases: 10 µM unless noted
SR leukemia = system: SR leukemia
RPMI-8226 leukemia = system: RPMI-8226 leukemia
OVCAR-8 ovarian = system: OVCAR-8 ovarian
OVCAR-5 ovarian = system: OVCAR-5 ovarian
OVCAR-4 ovarian = system: OVCAR-4 ovarian
IGROV1 ovarian = system: IGROV1 ovarian
OVCAR-3 ovarian = system: OVCAR-3 ovarian
HS 578T breast = system: HS 578T breast
NCI/ADR-RES ovarian = system: NCI/ADR-RES ovarian
T-47D breast = system: T-47D breast
BT-549 breast = system: BT-549 breast
MDA-MB-435 melanoma = system: MDA-MB-435 melanoma
SW-620 colon = system: SW-620 colon
MCF7 breast = system: MCF7 breast
HCT-116 colon = system: HCT-116 colon
HCC-2998 colon = system: HCC-2998 colon
KM12 colon = system: KM12 colon
SK-OV-3 ovarian = system: SK-OV-3 ovarian

Measured: growth

CC1=C(C(=O)OCc2ccccc2)C(c2ccc3c(c2)OCO3)n2c(nc3ccccc32)N1 (stereo not given)
active: SR leukemia 9.81% | HS 578T breast 0.752% | MDA-MB-435 melanoma -35.4%
inactive: RPMI-8226 leukemia 39.8% | OVCAR-8 ovarian 46.7% | OVCAR-5 ovarian 64.4% | OVCAR-4 ovarian 73.8% | IGROV1 ovarian 41.4% | OVCAR-3 ovarian 12.1% | NCI/ADR-RES ovarian 23.2% | T-47D breast 40.9% | BT-549 breast 50.5% | SW-620 colon 17.6% | MCF7 breast 20.6% | HCT-116 colon 18.8% | HCC-2998 colon 56.4% | KM12 colon 17.3%

COc1ccc(C(c2cc(OC)c(OC)c(OC)c2)n2cncn2)cc1O (stereo not given)
active: SR leukemia 7.03% | OVCAR-3 ovarian 1.74% | NCI/ADR-RES ovarian 1.8% | MDA-MB-435 melanoma -46.2% | HCT-116 colon 7.25%
inactive: RPMI-8226 leukemia 20.7% | OVCAR-8 ovarian 13.4% | OVCAR-5 ovarian 73% | OVCAR-4 ovarian 72.1% | SK-OV-3 ovarian 20.3% | HS 578T breast 31.3% | T-47D breast 35% | BT-549 breast 11.3% | SW-620 colon 29.1% | MCF7 breast 17.9% | HCC-2998 colon 25.3% | KM12 colon 21.8%

O=C(NC1CCCCCC1)c1ccc2c(=O)n3c(nc2c1)CCCCC3
inactive: SR leukemia 116% | RPMI-8226 leukemia 87% | OVCAR-8 ovarian 101% | OVCAR-5 ovarian 111% | OVCAR-4 ovarian 76.2% | IGROV1 ovarian 94.2% | OVCAR-3 ovarian 110% | HS 578T breast 83% | NCI/ADR-RES ovarian 91.3% | T-47D breast 100% | BT-549 breast 100% | MDA-MB-435 melanoma 112% | SW-620 colon 101% | MCF7 breast 100% | HCT-116 colon 104% | HCC-2998 colon 121% | KM12 colon 115%

C=CC(=O)Nc1ccc2ncnc(Nc3cccc(NS(=O)(=O)CCC)c3Cl)c2c1
inactive: SR leukemia 35.7% | RPMI-8226 leukemia 55.4% | OVCAR-8 ovarian 48.2% | OVCAR-5 ovarian 36.2% | OVCAR-4 ovarian 66.8% | IGROV1 ovarian 18.5% | OVCAR-3 ovarian 12.7% | HS 578T breast 20.6% | NCI/ADR-RES ovarian 83.4% | T-47D breast 24.5% | BT-549 breast 35.7% | MDA-MB-435 melanoma 26.2% | SW-620 colon 74.4% | MCF7 breast 56.2% | HCT-116 colon 67.9% | HCC-2998 colon 93.3% | KM12 colon 78.4%

CCN(CC)CCN1C(=O)c2c(c(C)c3c(oc4cc(OC)ccc43)c2C)C1=O
active: MCF7 breast -8.69%
inactive: SR leukemia 29.3% | RPMI-8226 leukemia 88.1% | OVCAR-8 ovarian 90.6% | OVCAR-5 ovarian 94.2% | OVCAR-4 ovarian 73.8% | IGROV1 ovarian 42.2% | OVCAR-3 ovarian 112% | HS 578T breast 118% | NCI/ADR-RES ovarian 86.2% | T-47D breast 104% | BT-549 breast 98.2% | MDA-MB-435 melanoma 95.6% | SW-620 colon 96.3% | HCT-116 colon 94.1% | HCC-2998 colon 103% | KM12 colon 102%

COc1cc(/C=N/NC(=O)c2ccc3nc(-c4ccc(Cl)cc4)[nH]c3c2)cc(OC)c1OC
inactive: SR leukemia 45.7% | RPMI-8226 leukemia 19.9% | OVCAR-8 ovarian 60.5% | OVCAR-5 ovarian 172% | OVCAR-4 ovarian 102% | IGROV1 ovarian 68.4% | OVCAR-3 ovarian 61.6% | HS 578T breast 48.3% | NCI/ADR-RES ovarian 106% | T-47D breast 15.9% | BT-549 breast 70.7% | SW-620 colon 78.7% | MCF7 breast 12.1% | HCT-116 colon 36.2% | KM12 colon 61.8%

C#C[C@]1(O)CC[C@H]2[C@@H]3CC=C4c5sc(-c6cccc(C)c6)nc5CC[C@]4(C)[C@H]3CC[C@@]21C
active: RPMI-8226 leukemia -6.87%
inactive: SR leukemia 38.6% | OVCAR-8 ovarian 89.9% | OVCAR-5 ovarian 73.8% | OVCAR-4 ovarian 81.2% | IGROV1 ovarian 68.8% | OVCAR-3 ovarian 89.2% | HS 578T breast 40.8% | NCI/ADR-RES ovarian 80.9% | T-47D breast 78.6% | BT-549 breast 71.5% | MDA-MB-435 melanoma 82.8% | SW-620 colon 84.8% | MCF7 breast 34.9% | HCT-116 colon 68.2% | HCC-2998 colon 72.5% | KM12 colon 54.3%

COc1ccc(-c2cc(-c3ccc(N(C)C)cc3)nc(NC(=O)c3cccnc3)n2)cc1
inactive: SR leukemia 86.4% | RPMI-8226 leukemia 95.3% | OVCAR-8 ovarian 99.3% | OVCAR-5 ovarian 105% | OVCAR-4 ovarian 103% | IGROV1 ovarian 102% | OVCAR-3 ovarian 106% | HS 578T breast 104% | NCI/ADR-RES ovarian 102% | T-47D breast 85.6% | BT-549 breast 119% | MDA-MB-435 melanoma 103% | SW-620 colon 101% | MCF7 breast 81.9% | HCT-116 colon 102% | HCC-2998 colon 120% | KM12 colon 98.3%

CC1=C([Se]CC(OC(=O)[C@@H](CO)NC(=O)OC(C)(C)C)C(=O)NCCCCCC(=O)OCc2ccccc2)C(=O)c2ccccc2C1=O (stereo not given in full)
active: SR leukemia -4.61% | RPMI-8226 leukemia -28.9% | OVCAR-5 ovarian -70.5% | OVCAR-4 ovarian -98.1% | SK-OV-3 ovarian -60.1% | IGROV1 ovarian -93.9% | OVCAR-3 ovarian -82.1% | HS 578T breast 2.05% | NCI/ADR-RES ovarian -76.6% | T-47D breast -94.3% | BT-549 breast -98.6% | SW-620 colon -42% | MCF7 breast -44.7% | HCT-116 colon -88.9% | KM12 colon -52.7%

COc1ccc(Nc2nccc(Nc3ccc4[nH]ncc4c3)n2)cc1
active: SR leukemia 4.38% | RPMI-8226 leukemia 2.72% | T-47D breast -3.74%
inactive: OVCAR-5 ovarian 52.1% | OVCAR-4 ovarian 33.3% | SK-OV-3 ovarian 52.1% | IGROV1 ovarian 50.6% | OVCAR-3 ovarian 48.9% | HS 578T breast 46.7% | NCI/ADR-RES ovarian 17.7% | BT-549 breast 44.2% | MDA-MB-435 melanoma 34.9% | SW-620 colon 24.8% | MCF7 breast 13.3% | HCT-116 colon 19.3% | HCC-2998 colon 63.4% | KM12 colon 10%

Cc1ccc2c(c1)CC(O)CC1C(=O)N(CCO)CC(=O)N21 (stereo not given)
inactive: SR leukemia 87.3% | RPMI-8226 leukemia 98.8% | OVCAR-5 ovarian 101% | OVCAR-4 ovarian 113% | SK-OV-3 ovarian 103% | IGROV1 ovarian 112% | OVCAR-3 ovarian 115% | HS 578T breast 103% | NCI/ADR-RES ovarian 104% | T-47D breast 93.1% | BT-549 breast 103% | MDA-MB-435 melanoma 106% | SW-620 colon 106% | MCF7 breast 96.8% | HCT-116 colon 95.9% | HCC-2998 colon 104% | KM12 colon 105%

Cc1oc2ccc(O)c(CN3CCCCCC3)c2c1C(=O)Nc1ccc(C(F)(F)F)cc1
active: SR leukemia -8.44%
inactive: RPMI-8226 leukemia 75.1% | OVCAR-5 ovarian 85.8% | OVCAR-4 ovarian 58.6% | SK-OV-3 ovarian 76.3% | IGROV1 ovarian 54.3% | OVCAR-3 ovarian 62% | HS 578T breast 65.5% | NCI/ADR-RES ovarian 53.6% | T-47D breast 74% | BT-549 breast 78.5% | MDA-MB-435 melanoma 58.2% | SW-620 colon 67.4% | MCF7 breast 48.1% | HCT-116 colon 32.7% | HCC-2998 colon 11.2% | KM12 colon 65.5%

Cc1nc2sc(C(=O)Nc3ccccc3)c(N)c2cc1C(O)c1ccccc1 (stereo not given)
inactive: OVCAR-5 ovarian 33.2% | OVCAR-4 ovarian 46.9% | SK-OV-3 ovarian 27.3% | IGROV1 ovarian 27.7% | NCI/ADR-RES ovarian 15% | T-47D breast 54.6% | BT-549 breast 67.9% | SW-620 colon 24.1% | MCF7 breast 17% | HCT-116 colon 11.8% | HCC-2998 colon 15.4% | KM12 colon 18.3%
active: SR leukemia -5.59% | RPMI-8226 leukemia 5.65% | OVCAR-3 ovarian 5.62% | HS 578T breast 8.01% | MDA-MB-435 melanoma -18.3%

CCOC(=O)C1=CCC(n2cc(F)c(=O)[nH]c2=O)O1 (stereo not given)
inactive: SR leukemia 99.8% | RPMI-8226 leukemia 105% | OVCAR-5 ovarian 119% | OVCAR-4 ovarian 130% | SK-OV-3 ovarian 121% | IGROV1 ovarian 126% | OVCAR-3 ovarian 92.5% | HS 578T breast 116% | NCI/ADR-RES ovarian 106% | T-47D breast 98.5% | BT-549 breast 107% | MDA-MB-435 melanoma 110% | SW-620 colon 89.9% | MCF7 breast 93.1% | HCT-116 colon 96.7% | HCC-2998 colon 103% | KM12 colon 88.3%

CSc1nc(CC(C)C)c(C#N)c(=O)n1C
inactive: SR leukemia 47.4% | RPMI-8226 leukemia 64.5% | OVCAR-8 ovarian 77.1% | OVCAR-5 ovarian 74.7% | OVCAR-4 ovarian 52.4% | OVCAR-3 ovarian 61.3% | HS 578T breast 58.4% | NCI/ADR-RES ovarian 72.5% | T-47D breast 33.4% | BT-549 breast 58.8% | MDA-MB-435 melanoma 65.8% | SW-620 colon 63.1% | MCF7 breast 38.7% | HCT-116 colon 60.4% | KM12 colon 86.5%

CC(=O)Cc1nsc(NC(=O)c2cc(-c3cc(Cl)ccc3Cl)oc2C)n1
inactive: SR leukemia 98.5% | RPMI-8226 leukemia 100% | OVCAR-5 ovarian 111% | OVCAR-4 ovarian 113% | SK-OV-3 ovarian 104% | OVCAR-3 ovarian 110% | HS 578T breast 106% | NCI/ADR-RES ovarian 108% | T-47D breast 87.6% | MDA-MB-435 melanoma 101% | SW-620 colon 107% | MCF7 breast 97.7% | HCT-116 colon 95.8% | HCC-2998 colon 103% | KM12 colon 107%

CC1=NC(=S)NC(c2ccccc2)/C1=C1/CC(c2ccccc2O)NN1 (stereo not given)
inactive: SR leukemia 97.8% | RPMI-8226 leukemia 97.7% | OVCAR-5 ovarian 101% | OVCAR-4 ovarian 101% | SK-OV-3 ovarian 98.2% | IGROV1 ovarian 93.2% | OVCAR-3 ovarian 109% | HS 578T breast 108% | NCI/ADR-RES ovarian 104% | T-47D breast 100% | BT-549 breast 99.6% | MDA-MB-435 melanoma 103% | SW-620 colon 100% | MCF7 breast 102% | HCT-116 colon 99.6% | KM12 colon 104%
